# Experimental data from the supplement of paper PMC8728848.
# About 410 targets per protein were measured; listed, in parts, are those with the strongest signals and a random draw of the rest.
# B1: Thrombomodulin (Mus musculus) (protein)
# chain: ALAKLQPTGSQCVEHECFALFQGPATFLDASQACQRLQGHLMTVRSSVAADVISLLLSQSSMDLGPWIGLQLPQGCDDPVHLGPLRGFQWVTGDNHTSYSRWARPNDQTAPLCGPLCVTVSTATEAAPGEPAWEEKPCETETQGFLCEFYFTASC
# Key:
# Assay in all cases: glycan array binding signal (z-score within array); higher = stronger binding
# Conditions in all cases: glycan notation: IUPAC condensed, linker removed
# Fuc(a1-2)Gal(b1-4)Glc6S = biological target: Fuc(a1-2)Gal(b1-4)Glc6S
# Summary of the method: (§1)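 The Consortium for Functional Glycomics database supplied 3228 glycan arrays, of which those lacking an available protein sequence were dropped. The binding signal, a within-array Z-score, was averaged across arrays of the same protein sequence and across linkers. Negative scores can be read as non-binding.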
# [1] = biological target: Fuc(a1-2)Gal3S(b1-4)GlcNAc
# Summary of the method: as §1
# [2] = biological target: Fuc(a1-2)Gal6S(b1-4)Glc6S
# Summary of the method: as §1
# [3] = biological target: Fuc(a1-2)[Gal(a1-3)]Gal(b1-4)GlcNAc(b1-3)[Fuc(a1-2)[Gal(a1-3)]Gal(b1-4)GlcNAc(b1-6)]GalNAc
# Summary of the method: as §1
# [4] = biological target: Fuc(a1-3)[Gal(b1-4)]GlcNAc(b1-3)Gal(b1-4)[Fuc(a1-3)]GlcNAc(b1-3)Gal(b1-4)[Fuc(a1-3)]GlcNAc
# Summary of the method: as §1
# [5] = biological target: Fuc(a1-3)[Gal3S(b1-4)]GlcNAc6S
# Summary of the method: as §1
# Fuc(a1-4)GlcNAc = biological target: Fuc(a1-4)GlcNAc
# Summary of the method: as §1
# Gal(a1-3)Gal(b1-3)GlcNAc = biological target: Gal(a1-3)Gal(b1-3)GlcNAc
# Summary of the method: as §1
# [6] = biological target: Gal(a1-3)Gal(b1-3)[Fuc(a1-4)]GlcNAc(b1-2)Man(a1-3)[Gal(a1-3)Gal(b1-3)[Fuc(a1-4)]GlcNAc(b1-2)Man(a1-6)]Man(b1-4)GlcNAc(b1-4)GlcNAc
# Summary of the method: as §1
# [7] = biological target: Gal(a1-3)Gal(b1-4)[Fuc(a1-3)]GlcNAc(b1-2)Man(a1-3)[Gal(a1-3)Gal(b1-4)[Fuc(a1-3)]GlcNAc(b1-2)Man(a1-6)]Man(b1-4)GlcNAc(b1-4)GlcNAc
# Summary of the method: as §1
# [8] = biological target: Gal(a1-3)[Gal(a1-4)]Gal(b1-4)GlcNAc
# Summary of the method: as §1
# [9] = biological target: Gal(b1-3)GalNAc(b1-3)Gal(a1-4)Gal(b1-4)Glc
# Summary of the method: as §1
# [10] = biological target: Gal(b1-3)GlcNAc(b1-3)Gal(b1-3)GlcNAc
# Summary of the method: as §1
# [11] = biological target: Gal(b1-3)GlcNAc(b1-3)Gal(b1-4)GlcNAc(b1-2)Man(a1-3)[Gal(b1-3)GlcNAc(b1-3)Gal(b1-4)GlcNAc(b1-2)Man(a1-6)]Man(b1-4)GlcNAc(b1-4)GlcNAc
# Summary of the method: as §1
# [12] = biological target: Gal(b1-3)GlcNAc(b1-3)Gal(b1-4)GlcNAc(b1-6)[Gal(b1-3)GlcNAc(b1-3)]Gal(b1-4)Glc
# Summary of the method: as §1
# [13] = biological target: Gal(b1-3)GlcNAc(b1-6)[Gal(b1-3)]GalNAc
# Summary of the method: as §1
# [14] = biological target: Gal(b1-3)[Fuc(a1-4)]GlcNAc(b1-2)Man(a1-3)[Gal(b1-3)[Fuc(a1-4)]GlcNAc(b1-2)Man(a1-6)]Man(b1-4)GlcNAc(b1-4)[Fuc(a1-6)]GlcNAc
# Summary of the method: as §1
# [15] = biological target: Gal(b1-4)GlcNAc(b1-2)Man(a1-6)[Man(a1-3)]Man(b1-4)GlcNAc(b1-4)GlcNAc
# Summary of the method: as §1
# [16] = biological target: Gal(b1-4)GlcNAc(b1-3)Gal(b1-4)GlcNAc(b1-2)Man(a1-3)[Gal(b1-4)GlcNAc(b1-3)Gal(b1-4)GlcNAc(b1-2)Man(a1-6)]Man(b1-4)GlcNAc(b1-4)GlcNAc
# Summary of the method: as §1
# [17] = biological target: Gal(b1-4)GlcNAc(b1-3)Gal(b1-4)GlcNAc(b1-2)[Gal(b1-4)GlcNAc(b1-3)Gal(b1-4)GlcNAc(b1-6)]Man(a1-6)[Gal(b1-4)GlcNAc(b1-3)Gal(b1-4)GlcNAc(b1-2)Man(a1-3)]Man(b1-4)GlcNAc(b1-4)[Fuc(a1-6)]GlcNAc
# Summary of the method: as §1
# [18] = biological target: Gal(b1-4)GlcNAc(b1-3)Gal(b1-4)[Fuc(a1-3)]GlcNAc(b1-3)Gal(b1-4)[Fuc(a1-3)]GlcNAc
# Summary of the method: as §1
# [19] = biological target: Gal(b1-4)GlcNAc(b1-3)[GlcNAc(b1-6)]Gal(b1-4)GlcNAc
# Summary of the method: as §1
# [20] = biological target: Gal(b1-4)GlcNAc(b1-6)Gal(b1-4)GlcNAc
# Summary of the method: as §1
# [21] = biological target: Gal(b1-4)GlcNAc(b1-6)[Gal(b1-3)]GalNAc
# Summary of the method: as §1
# Gal3S(b1-3)GlcNAc = biological target: Gal3S(b1-3)GlcNAc
# Summary of the method: as §1
# [22] = biological target: Gal3S(b1-4)[Fuc(a1-3)]Glc6S
# Summary of the method: as §1
# GalNAc(a1-3)Gal = biological target: GalNAc(a1-3)Gal
# Summary of the method: as §1
# GalNAc(b1-3)GlcNAc = biological target: GalNAc(b1-3)GlcNAc
# Summary of the method: as §1
# GalNAc(b1-4)GlcNAc = biological target: GalNAc(b1-4)GlcNAc
# Summary of the method: as §1
# GalNAc6S(b1-4)GlcNAc = biological target: GalNAc6S(b1-4)GlcNAc
# Summary of the method: as §1
binder,measurement,setting,value
B1,glycan array binding signal (z-score),Fuc(a1-2)Gal(b1-4)Glc6S,0.107
same,glycan array binding signal (z-score),[1],-0.236
same,glycan array binding signal (z-score),[2],-0.056
same,glycan array binding signal (z-score),[3],5.4
same,glycan array binding signal (z-score),[4],-0.183
same,glycan array binding signal (z-score),[5],-0.172
same,glycan array binding signal (z-score),Fuc(a1-4)GlcNAc,3.52
same,glycan array binding signal (z-score),Gal(a1-3)Gal(b1-3)GlcNAc,4.59
same,glycan array binding signal (z-score),[6],0.179
same,glycan array binding signal (z-score),[7],0.955
same,glycan array binding signal (z-score),[8],0.213
same,glycan array binding signal (z-score),[9],-0.277
same,glycan array binding signal (z-score),[10],0.083
same,glycan array binding signal (z-score),[11],-0.022
same,glycan array binding signal (z-score),[12],0.148
same,glycan array binding signal (z-score),[13],-0.267
same,glycan array binding signal (z-score),[14],0.595
same,glycan array binding signal (z-score),[15],0.088
same,glycan array binding signal (z-score),[16],1.25
same,glycan array binding signal (z-score),[17],0.053
same,glycan array binding signal (z-score),[18],0.126
same,glycan array binding signal (z-score),[19],-0.029
same,glycan array binding signal (z-score),[20],-0.219
same,glycan array binding signal (z-score),[21],-0.326
same,glycan array binding signal (z-score),Gal3S(b1-3)GlcNAc,-0.007
same,glycan array binding signal (z-score),[22],0.12
same,glycan array binding signal (z-score),GalNAc(a1-3)Gal,0.15
same,glycan array binding signal (z-score),GalNAc(b1-3)GlcNAc,-0.37
same,glycan array binding signal (z-score),GalNAc(b1-4)GlcNAc,0.33
same,glycan array binding signal (z-score),GalNAc6S(b1-4)GlcNAc,-0.071
